GLS inh – inhibitors of human glutaminase (GLS); 410,000 tested, 0.21% active; O94925; AID 624170; Potency, µM (titrated, usually from 45.5 µM), most hits filed as inhibitors; GLS enzymatic activity, qHTS titration
Target sequence (O94925 whole entry, looked up): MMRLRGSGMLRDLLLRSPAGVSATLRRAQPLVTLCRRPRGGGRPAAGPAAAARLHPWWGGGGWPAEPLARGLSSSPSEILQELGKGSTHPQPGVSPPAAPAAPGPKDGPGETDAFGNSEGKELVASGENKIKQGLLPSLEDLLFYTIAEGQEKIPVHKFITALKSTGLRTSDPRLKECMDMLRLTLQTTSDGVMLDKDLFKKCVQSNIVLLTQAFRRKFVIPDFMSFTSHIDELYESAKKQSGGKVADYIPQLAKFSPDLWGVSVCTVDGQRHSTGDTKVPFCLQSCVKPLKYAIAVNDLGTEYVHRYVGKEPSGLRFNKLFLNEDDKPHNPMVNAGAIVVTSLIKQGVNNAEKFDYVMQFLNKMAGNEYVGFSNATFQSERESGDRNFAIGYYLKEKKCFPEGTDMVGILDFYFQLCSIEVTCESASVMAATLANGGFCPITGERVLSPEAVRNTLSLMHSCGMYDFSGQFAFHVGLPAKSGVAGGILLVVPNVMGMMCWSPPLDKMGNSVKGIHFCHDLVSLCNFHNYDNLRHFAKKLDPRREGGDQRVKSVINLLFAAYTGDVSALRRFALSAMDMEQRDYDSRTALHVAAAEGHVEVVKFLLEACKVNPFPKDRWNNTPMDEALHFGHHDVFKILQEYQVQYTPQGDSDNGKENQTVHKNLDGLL
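Compounds were pin-transferred onto hKGA, after which L-glutamine (1 mM solution) and a detection mix of glutamate oxidase, HRP and Amplex Red were added. Initial and 30 min RT fluorescence reads were collected.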
PLK1 PBD inh – blocks phosphopeptide binding to human PLK1 polo-box domain; Plk1 PBD binding of FITC phosphopeptide, fluorescence polarization; AID 720504; P53350; 360,000 tested, 2.8% active; Potency, µM, usual class: inhibitors; also: series mostly up to about 57 µM; nearly all actives have a fitted effect of over 65% in size
VDR inhibitor – inhibitors of human vitamin D receptor | 400,000 tested, 0.93% active | VDR-SRC2-3 peptide fluorescence polarization, 2 h | Potency, µM, usual class: inhibitors
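VDR–SRC2-3 interaction, FP format. Cmpds 23 nl via pintool, brief spin, 2 h ambient incubation.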
PKM2 activator – PKM2 (human) enzyme activation. 260,000 tested, 0.34% active. purified PKM2, Kinase-Glo ATP luminescence, activation; response scale: 0% is enzyme alone, no compound. P14618. Potency, µM (series often up to 57.5 µM), usual class: activators; also: nearly all actives have a fitted effect of over 55% in size
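ATP formation by purified human PK-M2, quantified via coupled luciferase luminescence after 1 h at room temperature with 0.1 mM ADP and 0.5 mM PEP final.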
Mito fusion act – blocks mitochondrial division or promotes mitochondrial fusion. S. cerevisiae fusion-defective mutant growth rescue, CellTiterGlo 48 h. Potency, µM (doses to about 46.1 µM), actives largely listed as activators. 320,000 tested, 0.23% active. AID 485298; also: nearly all actives have a fitted effect of over 45% in size
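Temperature-sensitive fusion-defective S. cerevisiae (e.g. fzo1-1, mgm1-5) were grown with compound in YPEG medium (3% ethanol, 3% glycerol) for 48 hours at 37C. Growth rescue was measured as viability by CellTiterGlo luminescence after 10 minutes at ambient.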
GCN5L2 inh – blocks human GCN5L2 histone acetyltransferase. Q92830. GCN5L2 HAT assay, ThioGlo1 CoA-SH fluorescence. Potency, µM (series often up to 58.9 µM), actives largely listed as inhibitors. 390,000 tested, 0.21% active. AID 504327
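GCN5L2 (20 nM) in 50mM HEPES pH 7.5, 0.1mM EDTA, 0.01% Tween-20 preincubated 15 min with compounds at room temperature. Reaction started with H3(1-25) 75uM, acetyl-CoA 70uM, ThioGlo1 50uM; CoA-thiol fluorescence (Ex340/Em540) read at 0 and 20 min.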
Hits are given with their value; n = inactive; u = inconclusive; x = no result shown; [ ] = dose if it differs, or a comment. Compounds with a hit are over-represented: about 3.4% of the library has one in this group of screens. Calls follow the shape of the dose curve; as a rule, active = well fitted curve in the direction sought with a large enough effect; inconclusive = small, poorly fitted or top-dose-only effect, or another doubt; inactive = no such curve, though single readings can be large; an effect the other way counts as inactive or inconclusive.

SMILES	GLS inh	PLK1 PBD inh	VDR inhibitor	PKM2 activator	Mito fusion act	GCN5L2 inh
CC(=O)ON=C1C=CC(=C(C#N)c2ccccc2)C=C1	n	2.4µM	x	x	x	x
O=C(NCCCN1CCN(c2ccccc2F)CC1)c1ccc2nc(CCc3ccccc3)oc2c1	n	x	n	x	x	n
O=C1C=C(NC2=CC3OC(c4ccccc4)OCC3OC2=O)CCC1 (stereo unspecified)	n	n	79µM	n	n	n
Cc1ccc(NC(=O)c2cnc(N3CCN(c4ccccn4)CC3)c3ccccc23)c(Br)c1	n	24µM	n	n	n[9.22 µM]	n
Cc1ccc(S(=O)(=O)Nc2ccc3cn[nH]c3c2)cc1	n	n	n	x	n	n
CCCCn1c(-c2ccco2)nc2oc3ccccc3c(=O)c2c1=O	n	n	n	n	n	n
Cc1cc(C)n(C(C[N+](=O)[O-])c2ccc(Cl)cc2)n1 (stereo unspecified)	n	17µM	u	n	n	n
O=C1CCCC2=C1C(c1cn(-c3ccccc3)nc1-c1cccs1)c1c([nH]c(=O)[nH]c1=O)N2 (stereo unspecified)	n	24µM	n	n	n	n
CCOC(=O)C(=NC1CCS(=O)(=O)C1)NNc1ccccc1Cl (stereo unspecified)	n	27µM	n	n	n	n
CCCN1CCN(C(=O)c2oc3ccccc3c2NC(=O)COc2ccc(OC)cc2)CC1	n	n	20µM	x	n	n
O=C(CN1C(=O)COc2ccc(S(=O)(=O)N3CCCC3)cc21)NCc1ccccn1	n	n	n	n	n	n
N=C1/C(=C\c2coc3ccc(O)cc3c2=O)C(=O)N=C2SC=CN12	n	n	n	28.2µM	n	n
O=S(=O)(Nc1ccccc1)c1ccc(-c2csnn2)cc1	n	n	n	14µM	n	n
CN(C)C(=O)CCc1nc2sc3c(c2c(=O)[nH]1)CCCC3	n	n	n	n	n	n
O=C(Nc1c(-c2ccc(Cl)cc2)[nH][nH]c1=O)c1ccccc1Cl	n	n	x	x	x	x
CCn1c(C)c(C)c2cc(C(=O)NCc3ccc(OC)cc3OC)ccc21	n	x	n	x	x	n
COc1ccccc1NC(=O)CSc1nnc(CNC(=O)c2ccco2)o1	n	n	n	n	n	x
CC(C)CN(CC(C)C)S(=O)(=O)N1CCC(C(=O)NCc2cccnc2)CC1	n	27µM	n	n	n	n
C[C@@H]1[C@H](c2ccccc2)Oc2ccc(Cl)cc2S(=O)(=O)N1CC1CCCN1C(=O)OC(C)(C)C (stereo partly specified)	n	24µM	u	x	x	x
COc1ccc(-n2nc3c(N4CCCC(C(=O)NCCc5ccc(C)cc5)C4)nnc(C)c3c2C)cc1 (stereo unspecified)	n	x	n	x	x	n
COc1ccc(Cl)cc1C=CC=Nc1ccccc1O	n	n	89.1µM	x	x	x
COc1cc(-c2ccc(N=Nc3ccc4c(S(=O)(=O)O)cc(S(=O)(=O)O)c(N)c4c3O)c(OC)c2)ccc1N=Nc1ccc2c(S(=O)(=O)O)cc(S(=O)(=O)O)c(N)c2c1O	x	x	u	x	x	3.98µM
COCCn1c(C)cc(O)c(C(c2ccccc2Cl)N2CCCCC2)c1=O (stereo unspecified)	n	x	n	x	x	n
Cc1cc(C)n(S(=O)(=O)c2ccc(Cl)cc2)n1	n	n	n	n	n	n
CCOC(=O)C1(C)CCN1C(=O)c1cncc(Br)c1 (stereo unspecified)	n	n	x	x	x	x
SMILES	GLS inh	PLK1 PBD inh	VDR inhibitor	PKM2 activator	Mito fusion act	GCN5L2 inh
CCOc1cc(-c2nn3cnnc3s2)cc(OCC)c1OCC	u	3.77µM	u	n	n	n
Cc1ccc(-c2nc3[nH]c(=O)cc(NC(=O)c4cccs4)n3n2)cc1	u	n	n	n	n	n
CC1(C)CC(=O)C(=Cc2cn(CCC#N)nc2-c2ccc(F)cc2)C(=O)C1	n	3.4µM	u	n	n	n
N#CN=c1snc(-c2ccccc2)n1-c1ccc(Cl)cc1	x	x	n	x	x	x
COc1cccc(/C=C2/C(=O)NN(c3ccc(C)c(C)c3)C2=O)c1	n	5.97µM	79.4µM	n	n	n
COC(=O)[C@@]1(Cc2ccccc2)[C@H]2c3cc(C(=O)N4CCCC4)n(Cc4nc5ccccc5[nH]4)c3C[C@H]2CN1C(=O)c1ccccc1	x	x	x	n	x	x
O=C1CN(c2ccccc2)C(=S)N1C(=O)c1ccccc1	n	27µM	n	n	n	n
Cc1cc(C)n(-c2nc3ccccc3nc2N2CCN(S(=O)(=O)c3ccc(F)c(C)c3)CC2)n1	n	n	n	10µM	n	n
CCc1ccc(CNC(=O)Cn2nc(C)c3c(C)n(-c4ccc(C)cc4)nc3c2=O)cc1	n	x	n	x	x	n
Cn1cc(C(=O)N2CCc3ccccc32)cn1	n	n	n	n	n	n
CCOc1c(O)ccc(/C=C2\SC(=S)NC2=O)c1[N+](=O)[O-]	n	30µM	u	n	n	n
O=C(Nc1cc(S(=O)(=O)N2CCOCC2)ccc1N1CCCC1)c1ccccc1F	n	n	x	x	x	x
CC(C)c1ccc(C(=O)NNC(=O)C2C3CCC(C3)C2C(=O)O)cc1 (stereo unspecified)	x	x	x	x	n	n
N#C/C(=C\c1ccc(C#N)cc1)C(=O)c1ccccc1	n	4.7µM	79µM	22µM	n	n
Cc1ccc2nc(-c3ccccc3N)[nH]c2c1	n	30µM	u	n	n	n
O=c1c2ccc(F)cc2sn1-c1ccccc1	7.1µM	3.4µM	x	x	x	x
COCC(=O)OCC(=O)c1cc(C)n(-c2ccc(Br)cc2)c1C	n	17µM	n	n	n	n
Cc1cccc(C=CC(=O)c2ccccc2)c1	n	n	44.7µM	x	x	x
Cc1ccc(S(=O)(=O)N2CCC(C(=O)NNS(=O)(=O)c3ccc(Cl)cc3)CC2)cc1	n	n	n	n	n	n
CSc1ccc(CNC(=O)C(C)n2nc(C)c3c(C)n(-c4ccccc4)nc3c2=O)cc1 (stereo unspecified)	n	21µM	n	x	n	n
CCOC(=O)c1cc2c(=O)n3ccccc3nc2n(Cc2ccco2)c1=NC(=O)c1cccc(Br)c1	u	x	n	x	x	u
Cc1cc(C)c(C(=O)Nn2c(C)nc3ccccc3c2=O)cc1C	n	n	n	x	n	n
CC1=NN(c2ccccc2)C(=O)/C1=C/c1ccc[nH]1	n	n	n	n	n	n
O=C(COC(=O)c1ccc(O)cc1)NC1CCCCCCC1	n	n	x	x	x	x
O=C(NCCCN1CCOCC1)c1cc(-c2cccs2)on1	n	n	n	n	n	n
Cn1nc(C(F)(F)F)c(/C=N/OC(=O)c2ccccc2)c1Sc1ccc(Cl)cc1	n	n	89.1µM	n	n	n
CC1(C)O[C@@H]2C[C@H]3[C@@H]4CCC5=CC(=O)C=C[C@]5(C)[C@@]4(F)[C@@H](O)C[C@]3(C)[C@]2(C(=O)CO)O1	n	n	n	n	12.6µM	n
CCCCCCOc1ccc(C(=N)N(CCCC)CCCC)c2ccccc12	n	x	u	x	x	n
CCC(CO)Oc1cc(NCc2cccc(C)c2)c2ncn(C(C)C)c2c1 (stereo unspecified)	n	n	89µM	x	x	n
